Only some compounds are listed: those with a hit (about 3.6% of all), similar ones and a draw of the others.
Pf apPOL block: Pf-apPOL DNA polymerase inhibition; Recombinant Pf-apPOL, molecular beacon fluorescence, 1.5 h; AID 1794808; inhibition, % at 10 µM; 210,000 compounds, 0.25% hits
mHTT CaM bind: inhibitors of human mutant huntingtin-calmodulin interaction. 190,000 compounds, 3.6% hits. AlphaScreen His-mHTT/GST-CaM binding, luminescence. P42858. inhibition, % at 15 µM. AID 1671202;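 note: 0% = both proteins with DMSO and 100% = one protein alone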
Starred values were filed as active, the others as inactive; x = no result given; ! = not confirmed by another sample. Cut-off read from the data, not from the text of the source: active = inhibition above about 50%; inactive = the rest.

SMILES | Pf apPOL block | mHTT CaM bind
O=C1CCN(Cc2ccccc2)CCN1[C@H](COc1ccccc1)Cc1ccccc1 | -2.3 | 86.5*
O=C(NCc1ccc(F)cc1)N1CCC2(CC1)Nc1ccccc1-n1cccc12 | -3.9 | 56.1*
CCOc1cc(C=C2C(=O)c3ccccc3C2=O)ccc1OC(C)C(=O)O (configuration not stated) | -3.6 | 16.0
O=C1NN(c2ccc(Cl)c(Cl)c2)C(=O)/C1=C/c1ccc(-c2ccccc2C(=O)O)o1 | -1.3 | 51.0*
CN(C1=CC(=O)c2ccccc2C1=O)c1ccccc1 | 4.7 | 59.5*
O=C(O)COc1ccc(/C=C2\C(=O)NC(=O)N(c3cccc(F)c3)C2=O)cc1Cl | 10.7 | 4.0
CCc1ccc(S(=O)(=O)NCCC2CCN(C(=O)c3ccccc3)CC2)cc1 | -4.4 | 38.9
Cc1cc(NC(=O)CSc2nc3ccccc3s2)no1 | -0.1 | -24.3
COc1c(N)cc(-c2nn[nH]n2)cc1N | x | 28.3
COc1cc(/C=C2\C(=O)Nc3ccc(Br)cc32)cc(Br)c1O | -5.6 | 100.0*
O=C(CC(c1ccccc1)c1ccccc1)NCC(O)c1cccs1 (configuration not stated) | -1.9 | -14.4
COc1ccc(N2CCN3c4ccccc4CC(C(=O)N4CCOCC4)C3C2)cc1 (configuration not stated) | -2.0 | 56.2*
CC1=NN(c2ccccc2)C(=O)/C1=C/c1ccc(-c2cccc(C(=O)O)c2)o1 | -11.5 | 76.0*
COc1cccc(N=Cc2c(C)[nH]n(-c3ccccc3)c2=O)c1 | -12.7 | 46.0
Cc1cc(F)ccc1CNC(=O)CCC(=O)Nc1ccc2nc(N3CCCCC3)cc(C)c2c1 | -3.6 | 6.0
Cc1ccc(NCC(O)Cn2c(C)c(C)c3ccccc32)c(C)c1 (configuration not stated) | -7.6 | 82.0*
COc1cc(C2Oc3c(OC)cccc3C3CC(c4ccco4)=NN32)cc(OC)c1OC (configuration not stated) | -14.5 | 38.0
CCNC(=O)C1Cc2ccc(OC)cc2N2CCN(c3ccc(C)cc3)CC12 (configuration not stated) | 1.3 | 64.1*
Cc1cc(NC(=O)N2CCn3cccc3C2C(C)C)ccc1Br (configuration not stated) | 0.7 | 99.5*
NC(=O)Cn1c(=O)c2cccn2c2ccccc21 | -1.4 | -3.3
C=CCn1c(=O)c2c(nc(Br)n2Cc2ccc(Cl)cc2)n(C)c1=O | 0.2 | 3.0
O=C1c2ccccc2C(=O)c2c1oc1c3c(ccc21)OCN(Cc1ccco1)C3 | -4.8 | 93.0*
Cc1cccc(NC(=O)CN2CCC(c3nc(-c4ccccc4Cl)no3)CC2)c1C | -4.0 | 5.0
Cc1ccc(CN2CCOCC2)o1 | -3.3 | -4.2
Cc1ccc(NC(=O)C(=O)NC(C)C)cc1 | 3.4 | -3.5
SMILES | Pf apPOL block | mHTT CaM bind
Cc1ccc(NC(=O)CSc2nc3c([nH]c4ccccc43)c(=O)n2C)cc1Cl | 0.1 | 18.0
COc1ccc(Cl)cc1C(=O)N1CCN(C2=NN=C(c3cccs3)CS2)CC1 | 5.1 | 67.6*
CCn1ccc(C(=O)N2CCC(c3nc(C4CC4)n[nH]3)CC2)n1 | -1.2 | 0.6
COCC(=O)N1CCCC2(C1)Nc1ccccc1NC2=NC1CCCC1 (configuration not stated) | -2.9 | 38.3
O=C(O)CN1C(=O)C(=O)C(=C(O)c2ccc(Cl)cc2)C1c1ccccc1[N+](=O)[O-] (configuration not stated) | -6.5 | 5.6
COCCn1cc2c3c(cccc31)CN(C(=O)Nc1ccc(Br)cc1F)CC2 | -3.8 | 12.9
CC=CC(=O)Oc1cc(C)[nH]c(=O)c1[N+](=O)[O-] | 4.1 | 20.6
CC(C)=NNC(=O)NCc1ccccc1 | -0.7 | x
O=C(NCc1ccccc1)N1CCC(n2c(-c3ccoc3)nc3cccnc32)C1 (configuration not stated) | 0.8 | 8.2
O=C(COc1ccccc1OC(=O)c1ccc(Cl)cc1)NCc1ccccc1Cl | -4.5 | x
Cc1cc([N+](=O)[O-])c(C)cc1-c1ccc(/C=C/c2cc(C(F)(F)F)[nH]c(=O)n2)o1 | -1.9 | 95.0*!
COc1cccc(COC2CCCN(C(=O)c3cccs3)C2)c1 (configuration not stated) | -3.2 | -3.9
CC1=NN(c2ccc([N+](=O)[O-])cc2)C(c2ccccc2)C1 (configuration not stated) | 4.9 | -3.0
COc1ccc(Cc2nnc(NC(=O)CCCc3ccccc3)s2)cc1 | -10.9 | 1.1
N#CC1=C(N)C(C#N)(C#N)C(c2ccccc2F)C2CCCC=C12 (configuration not stated) | -2.9 | 11.0
CC(C)CC1=NN2C(=N)/C(=C/c3cccc(Cl)c3)C(=O)N=C2S1 | -7.8 | -1.0
Cc1ccc(-c2csc(=Nc3ccccc3)n2CCCN(C)C)cc1 | 3.6 | 73.0*
COc1ccccc1CN1CCc2nc(Nc3ccc4c(c3)OCCO4)ncc2C1 | -2.9 | 32.9
CC1C(=O)N(Cc2cn(CCC3OCCO3)nn2)CCS(=O)(=O)N1Cc1ccc(-c2ccccc2)cc1 (configuration not stated) | 7.3 | 74.1*
CC(=O)c1ccc(OC(=O)C2OC3OC4(CCCCC4)OC3C3OC4(CCCCC4)OC23)cc1 (configuration not stated) | -1.4 | 2.7
Cn1c(C(=O)NCCN2CCCC2)cc2c1CCN(Cc1cccc(F)c1)C2 | 11.8 | 79.2*

Screens from PubChem BioAssay.
